In PubChem BioAssay (EPA / NIEHS):
Where “and” joins values, the source holds several entries; their conditions need not be identical. Equal values may be shown once. Records with an inconclusive call do not appear. A structure can be active in one record and inactive in another. Calls of active or inactive are those of the source. The calls were made as follows, unless noted: active = hit-call score of the fitted dose curve at least 0.9, where 1 is the maximum; inactive = score below 0.9.

Experiments:
[1] = molecular target: Glucocorticoid receptor (Homo sapiens) (UniProt P04150); assay: ATG_GR_TRANS: Attagene TRANS-FACTORIAL HepG2 Assay for human Glucocorticoid Receptor (GR) (AID 2282978; active = hit-call score of the fitted dose curve at least 0.9, where 1 is the maximum;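 also: activators score as hits since higher reporter transcript over DMSO is fitted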); conditions: HepG2 Attagene TRANS GR reporter, mRNA transcription
Glucocorticoid receptor (Homo sapiens), sequence (P04150 whole entry, looked up): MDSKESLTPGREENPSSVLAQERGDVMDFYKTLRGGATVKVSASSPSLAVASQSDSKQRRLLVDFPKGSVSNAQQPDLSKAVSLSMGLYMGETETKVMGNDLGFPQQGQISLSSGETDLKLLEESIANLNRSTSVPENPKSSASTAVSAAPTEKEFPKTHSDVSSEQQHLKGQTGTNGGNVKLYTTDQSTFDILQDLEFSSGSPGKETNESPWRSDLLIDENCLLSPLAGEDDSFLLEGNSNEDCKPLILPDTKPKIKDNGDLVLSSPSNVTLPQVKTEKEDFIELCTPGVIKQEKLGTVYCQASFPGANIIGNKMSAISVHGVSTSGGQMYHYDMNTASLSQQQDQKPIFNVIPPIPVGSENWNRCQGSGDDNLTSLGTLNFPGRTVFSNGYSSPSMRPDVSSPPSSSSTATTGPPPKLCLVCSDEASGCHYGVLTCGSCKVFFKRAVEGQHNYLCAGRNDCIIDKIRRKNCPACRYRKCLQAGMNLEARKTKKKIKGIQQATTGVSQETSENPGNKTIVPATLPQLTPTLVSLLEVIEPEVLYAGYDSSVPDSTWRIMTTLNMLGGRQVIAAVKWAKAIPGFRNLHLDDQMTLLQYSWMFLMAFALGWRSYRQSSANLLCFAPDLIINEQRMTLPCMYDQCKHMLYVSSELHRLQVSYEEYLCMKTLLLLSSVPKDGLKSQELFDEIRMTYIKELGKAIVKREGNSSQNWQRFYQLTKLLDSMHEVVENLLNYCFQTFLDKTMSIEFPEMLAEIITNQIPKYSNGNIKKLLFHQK
Method in brief: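 After 24 h incubation with test chemical, transfected HepG2 cells were lysed for RNA; reporter cDNA was amplified, FAM-labelled, HpaI-digested and sized on a capillary analyser. Signal gain relative to DMSO was scored.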

[2] = molecular target: Bile acid receptor (Homo sapiens) (UniProt Q96RI1); assay: ATG_FXR_TRANS: Attagene TRANS-FACTORIAL HepG2 Assay for Farnesoid X Receptor (FXR) (AID 2282979; active = hit-call score of the fitted dose curve at least 0.9, where 1 is the maximum;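 also: hits raise reporter mRNA above DMSO so AC50 marks FXR activation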); conditions: HepG2 Attagene TRANS FXR-GAL4 reporter transcription
Bile acid receptor (Homo sapiens), sequence (Q96RI1 whole entry, looked up, the tested form may be a part): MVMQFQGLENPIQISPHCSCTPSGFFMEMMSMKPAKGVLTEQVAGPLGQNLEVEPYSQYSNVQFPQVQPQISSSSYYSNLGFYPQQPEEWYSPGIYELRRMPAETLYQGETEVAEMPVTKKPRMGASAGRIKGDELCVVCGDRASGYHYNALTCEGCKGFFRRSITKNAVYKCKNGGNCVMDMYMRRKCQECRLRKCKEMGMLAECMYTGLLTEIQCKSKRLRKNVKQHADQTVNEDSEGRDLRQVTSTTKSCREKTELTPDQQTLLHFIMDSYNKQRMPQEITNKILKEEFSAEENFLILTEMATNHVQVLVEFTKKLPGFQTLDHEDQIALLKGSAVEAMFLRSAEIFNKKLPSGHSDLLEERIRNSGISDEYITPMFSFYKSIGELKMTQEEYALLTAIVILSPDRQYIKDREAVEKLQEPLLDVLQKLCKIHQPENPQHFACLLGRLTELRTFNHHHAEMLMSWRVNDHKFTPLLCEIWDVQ
Method in brief: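 Read-out: fluorescent reporter transcripts quantified by capillary electrophoresis after RT-PCR of total RNA. Source cells were HepG2 transiently carrying chimeric NR-GAL4 plus GAL4-UAS reporter units, dosed 24 h. Activity fitted upward relative to DMSO baseline.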

[3] = molecular target: Oxysterols receptor LXR-beta (Homo sapiens) (UniProt P55055); assay: ATG_LXRb_TRANS: Attagene TRANS-FACTORIAL HepG2 Assay for human Liver X Receptor beta (LXRb) (AID 2282981; active = hit-call score of the fitted dose curve at least 0.9, where 1 is the maximum); conditions: HepG2 Attagene TRANS GAL4-LXRb reporter, mRNA
Oxysterols receptor LXR-beta (Homo sapiens), sequence (P55055 whole entry, looked up, the tested form may be a part): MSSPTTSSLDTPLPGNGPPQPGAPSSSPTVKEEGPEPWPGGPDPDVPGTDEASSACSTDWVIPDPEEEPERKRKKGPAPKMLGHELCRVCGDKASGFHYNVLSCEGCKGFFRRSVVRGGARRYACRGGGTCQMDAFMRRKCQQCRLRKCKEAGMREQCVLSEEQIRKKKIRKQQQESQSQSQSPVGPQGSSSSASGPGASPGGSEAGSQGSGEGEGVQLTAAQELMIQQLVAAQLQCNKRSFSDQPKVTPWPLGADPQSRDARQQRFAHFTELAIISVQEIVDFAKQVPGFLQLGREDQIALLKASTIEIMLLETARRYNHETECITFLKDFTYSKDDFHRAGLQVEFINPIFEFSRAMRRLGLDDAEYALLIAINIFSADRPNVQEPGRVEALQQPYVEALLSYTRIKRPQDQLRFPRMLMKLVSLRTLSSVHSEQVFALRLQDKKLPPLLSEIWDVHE
Method in brief: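 Transient transfection HepG2 (multiplexed RTUs, GAL4-UAS); NR-Gal4 chimera; 24 h exposure; RNA → RT-PCR → 6-FAM primer extension → HpaI → CE; increase vs DMSO.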

[4] = ATG_M_06_TRANS: Attagene TRANS-FACTORIAL HepG2 Assay for M06 Transcription Factor (Internal Marker) (AID 2282983; active = hit-call score of the fitted dose curve at least 0.9, where 1 is the maximum); conditions: HepG2 Attagene TRANS M06 internal marker reporter
Method in brief: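 After a 24 h chemical treatment of transfected HepG2, RNA underwent DNase I treatment, reverse transcription and reporter-specific PCR; labelled, HpaI-digested products were sized by capillary electrophoresis. Signal increase relative to DMSO defined activity.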

[5] = ATG_M_32_TRANS: Attagene TRANS-FACTORIAL HepG2 Assay for M32 Transcription Factor (Internal Marker) (AID 2282984; active = hit-call score of the fitted dose curve at least 0.9, where 1 is the maximum;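 also: transcript level of a background control reporter unit measured by RT-PCR and capillary electrophoresis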); conditions: HepG2 Attagene TRANS M32 internal marker reporter
Method in brief: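 Measures reporter mRNA induction in human HepG2 liver cells after 24 h chemical treatment. Transcripts from transiently transfected GAL4-UAS reporter units are amplified, fluorescently labelled and sized by capillary electrophoresis; gain of signal relative to DMSO.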

[6] = molecular target: Nuclear receptor subfamily 4 group A member 2 (Homo sapiens) (UniProt P43354); assay: ATG_NURR1_TRANS: Attagene TRANS-FACTORIAL HepG2 Assay for human Nuclear Receptor Related Protein 1 (NURR1) (AID 2282985; active = hit-call score of the fitted dose curve at least 0.9, where 1 is the maximum); conditions: HepG2 Attagene TRANS reporter, mRNA readout
Nuclear receptor subfamily 4 group A member 2 (Homo sapiens), sequence (P43354 whole entry, looked up, the tested form may be a part): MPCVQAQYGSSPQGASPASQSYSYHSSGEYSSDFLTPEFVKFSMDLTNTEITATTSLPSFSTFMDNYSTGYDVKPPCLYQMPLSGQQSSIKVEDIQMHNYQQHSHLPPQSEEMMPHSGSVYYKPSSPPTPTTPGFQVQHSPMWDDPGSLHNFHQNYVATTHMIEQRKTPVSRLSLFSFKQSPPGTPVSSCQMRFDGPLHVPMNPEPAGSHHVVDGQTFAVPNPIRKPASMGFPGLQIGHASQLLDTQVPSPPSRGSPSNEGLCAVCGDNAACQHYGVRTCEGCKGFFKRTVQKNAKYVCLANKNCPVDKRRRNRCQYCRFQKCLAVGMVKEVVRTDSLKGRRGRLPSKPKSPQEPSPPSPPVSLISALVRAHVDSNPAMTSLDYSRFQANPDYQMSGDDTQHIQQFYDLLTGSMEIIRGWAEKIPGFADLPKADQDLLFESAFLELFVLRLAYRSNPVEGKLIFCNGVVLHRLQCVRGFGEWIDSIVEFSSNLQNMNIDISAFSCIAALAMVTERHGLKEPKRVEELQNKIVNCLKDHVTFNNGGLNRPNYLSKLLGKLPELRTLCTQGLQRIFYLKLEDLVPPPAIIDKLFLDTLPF
Method in brief: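 Transient transfection of HepG2, human liver cells, with multiple GAL4-UAS reporter transcription units. Cells dosed 24 h, RNA isolated, reverse-transcribed, PCR-amplified, FAM-labelled, HpaI-digested, sized by capillary electrophoresis. DMSO served as negative control.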

[7] = molecular target: Transcriptional activator Myb (Homo sapiens) (UniProt P10242); assay: ATG_Myb_CIS: Attagene CIS-FACTORIAL HepG2 Assay for human Myeloblastosis (Myb) Proto-Oncogene Transcription Factor (AID 2282986); conditions: HepG2 Attagene CIS-FACTORIAL Myb reporter transcription; actives raise or lower the signal
Transcriptional activator Myb (Homo sapiens), sequence (P10242 whole entry, looked up): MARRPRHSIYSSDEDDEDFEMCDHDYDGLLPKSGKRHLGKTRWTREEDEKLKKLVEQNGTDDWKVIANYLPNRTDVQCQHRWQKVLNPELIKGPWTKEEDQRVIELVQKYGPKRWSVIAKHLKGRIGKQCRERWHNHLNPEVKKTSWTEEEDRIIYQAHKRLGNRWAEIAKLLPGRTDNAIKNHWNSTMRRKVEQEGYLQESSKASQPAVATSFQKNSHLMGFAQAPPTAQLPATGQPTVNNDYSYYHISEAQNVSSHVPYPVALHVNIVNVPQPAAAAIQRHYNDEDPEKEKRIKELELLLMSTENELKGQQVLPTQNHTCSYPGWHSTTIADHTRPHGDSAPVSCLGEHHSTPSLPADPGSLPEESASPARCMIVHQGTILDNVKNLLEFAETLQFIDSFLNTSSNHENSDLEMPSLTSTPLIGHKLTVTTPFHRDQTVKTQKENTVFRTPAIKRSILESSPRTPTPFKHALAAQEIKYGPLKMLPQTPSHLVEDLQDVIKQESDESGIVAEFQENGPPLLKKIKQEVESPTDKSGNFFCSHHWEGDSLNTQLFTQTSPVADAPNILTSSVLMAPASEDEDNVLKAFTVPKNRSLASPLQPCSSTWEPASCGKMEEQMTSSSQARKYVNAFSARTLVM
Method in brief: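 After 24 h of compound dosing, total RNA from transfected HepG2 cells is reverse-transcribed and the reporter sequences amplified, labeled and separated by capillary electrophoresis. Values come from bidirectional fitting against DMSO.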

[8] = molecular target: Nuclear respiratory factor 1 (Homo sapiens) (UniProt Q16656); assay: ATG_NRF1_CIS: Attagene CIS-FACTORIAL HepG2 Assay for human Nuclear Respiratory Factor 1 (NRF1) Orphan Gene (AID 2282987); conditions: HepG2 NRF1 cis-element reporter, Attagene multiplex; actives raise or lower the signal
Nuclear respiratory factor 1 (Homo sapiens), sequence (Q16656 whole entry, looked up): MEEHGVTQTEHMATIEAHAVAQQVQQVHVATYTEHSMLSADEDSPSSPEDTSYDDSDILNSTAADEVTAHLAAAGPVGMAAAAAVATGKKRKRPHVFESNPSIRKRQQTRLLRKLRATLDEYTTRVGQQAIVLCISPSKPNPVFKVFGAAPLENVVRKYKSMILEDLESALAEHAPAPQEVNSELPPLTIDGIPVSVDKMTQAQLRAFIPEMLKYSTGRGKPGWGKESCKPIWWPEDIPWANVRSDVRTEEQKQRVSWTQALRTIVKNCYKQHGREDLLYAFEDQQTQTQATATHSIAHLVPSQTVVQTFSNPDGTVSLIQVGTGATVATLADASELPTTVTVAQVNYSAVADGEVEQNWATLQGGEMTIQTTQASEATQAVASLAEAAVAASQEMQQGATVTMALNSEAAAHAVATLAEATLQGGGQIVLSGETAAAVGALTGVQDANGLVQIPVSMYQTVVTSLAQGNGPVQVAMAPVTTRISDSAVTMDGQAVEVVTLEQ
Method in brief: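 Measured: fluorescent reporter-specific RT-PCR products from transfected HepG2 cells, separated by capillary electrophoresis. Exposure lasted 24 h. Analysis used bidirectional curve fitting with DMSO as negative control.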

[9] = ATG_NFI_CIS: Attagene CIS-FACTORIAL HepG2 Assay for human Nuclear Factor I (NFI) (AID 2282989); conditions: HepG2 cis-regulatory reporter, NFI response element transcription; actives raise or lower the signal
Method in brief: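 Cells: human liver HepG2, transiently transfected with promoter-regulated reporter transcription units. Exposure 24 h. Detection: fluorescent RT-PCR products separated by capillary electrophoresis, normalised to DMSO negative control.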

[10] = molecular target: Myc proto-oncogene protein (Homo sapiens) (UniProt P01106); assay: ATG_Myc_CIS: Attagene CIS-FACTORIAL HepG2 Assay for human Myelocytomatosis (Myc) Proto-Oncogene Transcription Factor (AID 2282990); conditions: HepG2, Attagene cis-reporter transcription factor activity; actives raise or lower the signal
Myc proto-oncogene protein (Homo sapiens), sequence (P01106 whole entry, looked up): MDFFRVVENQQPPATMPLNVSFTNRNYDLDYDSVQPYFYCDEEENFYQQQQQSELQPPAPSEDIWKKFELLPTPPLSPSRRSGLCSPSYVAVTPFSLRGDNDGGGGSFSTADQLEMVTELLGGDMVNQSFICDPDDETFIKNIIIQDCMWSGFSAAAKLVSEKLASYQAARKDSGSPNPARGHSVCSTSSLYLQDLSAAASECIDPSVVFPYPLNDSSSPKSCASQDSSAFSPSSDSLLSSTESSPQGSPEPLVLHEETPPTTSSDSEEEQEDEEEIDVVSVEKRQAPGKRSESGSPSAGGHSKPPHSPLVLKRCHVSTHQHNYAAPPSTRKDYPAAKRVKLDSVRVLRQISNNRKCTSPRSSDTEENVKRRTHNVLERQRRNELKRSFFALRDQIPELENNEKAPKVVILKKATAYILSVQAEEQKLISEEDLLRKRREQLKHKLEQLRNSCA
Method in brief: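 HepG2, transient MRTU transfection (cis promoters, endogenous TFs); 24 h dosing; TriZol RNA → oligo(dT) RT → PCR → 6-FAM primer extension → HpaI cut → CE. Bidirectional fit vs DMSO.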

[11] = ATG_NRF2_ARE_CIS: Attagene CIS-FACTORIAL HepG2 Assay for human Nuclear Factor Erythroid 2 Related Factor 2 (NFR2) response to Antioxidant Response Elements (ARE) (AID 2282992); conditions: HepG2 Attagene ARE/NRF2 reporter, transcription factor activity; actives raise or lower the signal;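 as to AC50: reporter mRNA level measured by RT-PCR and capillary electrophoresis fluorescence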
Method in brief: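 Cis-factorial assay: transfected HepG2 reporter library, 24 h dosing, mRNA readout via RT-PCR/CE; DMSO-referenced bidirectional analysis.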

[12] = ATG_Oct_MLP_CIS: Attagene CIS-FACTORIAL HepG2 Assay for human Octamer-Binding Transcription Factor (Oct) (AID 2282993); conditions: HepG2 Attagene cis-factorial Oct reporter, mRNA; actives raise or lower the signal
Method in brief: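 HepG2, transient MRTU transfection, cis promoter elements; 24 h dosing; RT-PCR/CE fluorescence read-out of reporter mRNA; fit both directions vs DMSO.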

[13] = molecular target: Cellular tumor antigen p53 (Homo sapiens) (UniProt P04637); assay: ATG_p53_CIS: Attagene CIS-FACTORIAL HepG2 Assay for human p53 Transcription Factor (AID 2282994); conditions: HepG2 p53 cis-element reporter, Attagene mRNA; actives raise or lower the signal
Cellular tumor antigen p53 (Homo sapiens), sequence (P04637 whole entry, looked up): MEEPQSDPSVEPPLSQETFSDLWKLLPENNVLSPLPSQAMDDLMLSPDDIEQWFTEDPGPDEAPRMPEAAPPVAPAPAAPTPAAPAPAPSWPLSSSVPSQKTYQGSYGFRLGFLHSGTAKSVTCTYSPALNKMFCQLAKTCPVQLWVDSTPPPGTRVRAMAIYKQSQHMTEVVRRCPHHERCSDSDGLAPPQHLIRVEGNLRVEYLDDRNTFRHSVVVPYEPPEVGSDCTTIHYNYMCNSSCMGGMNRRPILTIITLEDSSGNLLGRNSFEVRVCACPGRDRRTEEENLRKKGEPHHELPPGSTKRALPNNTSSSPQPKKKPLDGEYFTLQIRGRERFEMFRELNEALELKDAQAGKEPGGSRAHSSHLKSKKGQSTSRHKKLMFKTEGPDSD
Method in brief: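 Using HepG2 hepatoma cells carrying cis-acting multiplexed reporters, mRNA induction is detected after a 24 h exposure. Gain- and loss-of-signal responses are fitted relative to DMSO-treated cells.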

[14] = molecular target: Oxysterols receptor LXR-alpha (Homo sapiens) (UniProt Q13133); assay: ATG_LXRa_TRANS: Attagene TRANS-FACTORIAL HepG2 Assay for human Liver X Receptor alpha (LXRa) (AID 2282980; active = hit-call score of the fitted dose curve at least 0.9, where 1 is the maximum); conditions: HepG2 Attagene TRANS reporter, LXRa transactivation
Oxysterols receptor LXR-alpha (Homo sapiens), sequence (Q13133 whole entry, looked up, the tested form may be a part): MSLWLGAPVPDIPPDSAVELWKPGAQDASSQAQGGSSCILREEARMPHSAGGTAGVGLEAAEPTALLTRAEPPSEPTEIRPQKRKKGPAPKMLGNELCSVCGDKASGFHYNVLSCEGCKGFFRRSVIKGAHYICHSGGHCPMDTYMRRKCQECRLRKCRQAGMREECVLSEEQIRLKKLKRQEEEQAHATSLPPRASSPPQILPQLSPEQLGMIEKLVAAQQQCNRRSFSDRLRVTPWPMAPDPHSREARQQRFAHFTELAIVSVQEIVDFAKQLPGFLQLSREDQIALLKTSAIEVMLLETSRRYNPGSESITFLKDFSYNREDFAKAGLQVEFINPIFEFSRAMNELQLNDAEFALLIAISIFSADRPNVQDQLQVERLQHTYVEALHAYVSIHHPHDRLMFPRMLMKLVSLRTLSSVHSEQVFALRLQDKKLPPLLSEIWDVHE
Method in brief: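 Read-out: reporter transcript levels by RT-PCR plus capillary electrophoresis, fluorescence intensity. Transiently transfected HepG2, exogenous NR-GAL4 chimera, GAL4-UAS reporters; 24 h compound exposure. Activity = increase over DMSO negative control.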

[15] = molecular target: Hepatocyte nuclear factor 4-alpha (Homo sapiens) (UniProt P41235); assay: ATG_HNF4a_TRANS: Attagene TRANS-FACTORIAL HepG2 Assay for human Hepatocyte Nuclear Factor 4 alpha (HNF4a) (AID 2282982; active = hit-call score of the fitted dose curve at least 0.9, where 1 is the maximum); conditions: HepG2 HNF4a transactivation reporter, mRNA readout
Method in brief: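 Readout is fluorescent reporter-transcript fragments resolved by capillary electrophoresis after RT-PCR from HepG2 cells dosed for 24 h. Cells carried transfected GAL4-UAS reporter constructs measuring exogenous NR-GAL4 chimera activity; DMSO served as baseline.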

[16] = BSK_3C_TissueFactor: BioMAP Diversity Plus: 3C Assay for Tissue Factor Biomarker Activity (AID 2282997); conditions: BioMAP 3C HUVEC, tissue factor biomarker readout; actives raise or lower the signal
Method in brief: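 Human vascular primary cells (umbilical vein endothelium) received test chemical; Tissue Factor was determined by ELISA at 24 h, and both gain and loss of signal versus DMSO were fitted.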

[17] = BSK_3C_uPAR: BioMAP Diversity Plus: 3C Assay for Urokinase-type plasminogen activator receptor (uPAR) Biomarker Activity (AID 2282998); conditions: BioMAP 3C HUVEC, uPAR biomarker ELISA; actives raise or lower the signal
Method in brief: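 A multiplexed primary-cell system built on human umbilical vein endothelium was used, with chemical present for 24 h before reading. Cell-surface uPAR was detected by ELISA; signal change in either direction counted against DMSO.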

[18] = BSK_3C_VCAM1: BioMAP Diversity Plus: 3C Assay for Vascular cell adhesion molecule 1 (VCAM1) Biomarker Activity (AID 2282999); conditions: BioMAP 3C HUVEC, VCAM1 ELISA, cytokine-stimulated; actives raise or lower the signal
Method in brief: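 Endothelial cells from human umbilical vein are treated with test chemical. At 24 h, VCAM-1 is measured by ELISA, and responses in either direction are fitted relative to DMSO.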

Measured: AC50

CCCCCC(=O)O[C@]1(C(C)=O)CC[C@H]2[C@@H]3CCC4=CC(=O)CC[C@]4(C)[C@H]3CC[C@@]21C
active: [1] 476 nM | [6] 8.77 µM | [8] 8.32 µM | [11] 12.6 µM
not listed: [14] | [15] | [16] | [17] | [18]
inactive: all other assays above

C#C[C@]1(O)CC[C@H]2[C@@H]3CCc4cc(O)ccc4[C@H]3CC[C@@]21C
active: [7] 156 µM and 172 µM | [9] 26.4 µM and 72.3 µM and 48.5 µM | [10] 146 µM and 61.6 µM | [11] 187 µM | [13] 30 µM [middle of 4 runs] | [16] 5.38 µM | [17] 6.34 µM
inactive: [1] | [14] | [3] | [15] | [4] | [5] | [6] | [7] | [9] | [10] | [11] | [13] | [18]
